Test results: the supplement of paper PMC3545927
The other results are listed elsewhere or left out. The true hit rate is not given.

B1: HC2345 (peptide)
chain: CAEVLCHRPSAGNASASA
B2: HC1771 (peptide)
chain: CAMEECSQHDAGNASASA
B3: HC1035 (peptide)
chain: CAAVQTNWQKAGNASASA
B4: HC476 (peptide)
chain: CAMYVGGVEHAGNASASA
B5: HC46 (peptide)
chain: CATTPFSGSWAGNASASA
B6: FS-1096 (peptide)
chain: CATPPRSKRVAGNASASA
B7: HC2069 (peptide)
chain: CAVVCCSMYYAGNASASA
B8: HC627 (peptide)
chain: CAYVQMVIIKAGNASASA
B9: FS-1595 (peptide)
chain: CAKQFRALRSAGNASASA
B10: FS-1182 (peptide)
chain: CAAGRRALRSAGNASASA
B11: FS-848 (peptide)
chain: CAQLVRALRSAGNASASA
B12: HC703 (peptide)
chain: CAAGTRTIASAGNASASA
B13: FS-341 (peptide)
chain: CAKNGRPLRSAGNASASA
B14: HC386 (peptide)
chain: CAGCPERLASAGNASASA
B15: FS-505 (peptide)
chain: CASRLRFDRFAGNASASA
B16: FS-1465 (peptide)
chain: CALRIRNVRFAGNASASA
B17: FS-1433 (peptide)
chain: CAVRARFVRFAGNASASA
B18: FS-518 (peptide)
chain: CAVYVRVSRFAGNASASA
B19: FS-3186 (peptide)
chain: CAREARAVIFAGNASASA
B20: FS-517 (peptide)
chain: CAVYARVSRFAGNASASA
B21: HC2013 (peptide)
chain: CAVRCCSMSYAGNASASA
B22: HC2263 (peptide)
chain: CAALEVVTSTAGNASASA
B23: HC1350 (peptide)
chain: CADSDAESYSAGNASASA
B24: HC2475 (peptide)
chain: CAHTPCSAHLAGNASASA
B25: FS-2736 (peptide)
chain: CARPARSVGSAGNASASA
B26: FS-2626 (peptide)
chain: CAAQKRSVGSAGNASASA
B27: FS-2735 (peptide)
chain: CARPARSGGPAGNASASA
B28: FS-2398 (peptide)
chain: CARPARLVPAAGNASASA
B29: FS-2498 (peptide)
chain: CARPARSVSKAGNASASA
B30: FS-1521 (peptide)
chain: CAEMKRKKRVAGNASASA
B31: FS-201 (peptide)
chain: CATHSRKKRQAGNASASA
B32: FS-1538 (peptide)
chain: CAKKHKKKRVAGNASASA
B33: FS-968 (peptide)
chain: CAWNKRKKRQAGNASASA
B34: HC2531 (peptide)
chain: CASTPCSDHLAGNASASA
B35: FS-813 (peptide)
chain: CAKPARYRRGAGNASASA
B36: FS-861 (peptide)
chain: CARPARYRRGAGNASASA
B37: FS-2050 (peptide)
chain: CARPARDEGGAGNASASA
B38: EK9 (peptide)
chain: CAERGFFYTPAGNASASA
B39: HC2087 (peptide)
chain: CAVVCCSMSFAGNASASA
B40: HC2174 (peptide)
chain: CAEKVTSTWVAGNASASA
B41: FS-1188 (peptide)
chain: CACCRRKRRNAGNASASA
B42: FS-19 (peptide)
chain: CAEGQRKRRNAGNASASA
B43: HC1956 (peptide)
chain: CAGCTTPCSGAGNASASA
B44: HC233 (peptide)
chain: CAGGAARALAAGNASASA

Molecular target: furin, P09958
Experiment: furin cleavage Z-score vs untreated control; higher = more cleavage, active = 3.5 or more, inactive = 1 or less, 8 variable residues between constant flanks
Summary of the method: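 The cleavage Z-score is the log read count relative to furin-free reactions, lowess-adjusted and scaled by median absolute deviation. Counts came from sequencing DNA released from bead-bound 8-mer peptide–cDNA fusions after digestion with purified furin for 7.5, 15 or 30 min.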
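Further: purified furin at 1:10 enzyme:substrate in 50 mM HEPES pH 7.5.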

furin, P09958, sequence (P09958 whole entry): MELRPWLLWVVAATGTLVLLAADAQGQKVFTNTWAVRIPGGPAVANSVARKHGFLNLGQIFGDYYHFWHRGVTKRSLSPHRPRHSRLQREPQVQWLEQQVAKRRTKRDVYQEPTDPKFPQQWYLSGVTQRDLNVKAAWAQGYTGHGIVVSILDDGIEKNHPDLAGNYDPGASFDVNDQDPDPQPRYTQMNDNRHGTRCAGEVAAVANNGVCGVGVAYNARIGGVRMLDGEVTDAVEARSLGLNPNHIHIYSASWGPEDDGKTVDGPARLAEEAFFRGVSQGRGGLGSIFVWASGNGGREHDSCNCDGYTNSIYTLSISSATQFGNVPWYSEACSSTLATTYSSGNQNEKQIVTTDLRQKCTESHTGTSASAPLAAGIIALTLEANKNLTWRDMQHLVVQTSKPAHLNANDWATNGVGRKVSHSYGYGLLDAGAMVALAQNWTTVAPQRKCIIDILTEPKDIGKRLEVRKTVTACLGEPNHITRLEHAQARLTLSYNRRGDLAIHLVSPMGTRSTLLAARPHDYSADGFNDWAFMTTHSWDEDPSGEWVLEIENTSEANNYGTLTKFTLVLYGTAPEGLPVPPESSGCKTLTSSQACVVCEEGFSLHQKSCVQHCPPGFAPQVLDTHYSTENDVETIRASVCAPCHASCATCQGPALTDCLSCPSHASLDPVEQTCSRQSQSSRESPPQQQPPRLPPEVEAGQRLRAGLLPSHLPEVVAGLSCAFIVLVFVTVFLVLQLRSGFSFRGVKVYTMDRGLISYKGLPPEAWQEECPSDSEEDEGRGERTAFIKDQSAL

Sequence | furin cleavage Z-score (7.5 min) | furin cleavage Z-score (15 min) | furin cleavage Z-score (30 min)
B1 | 1.1 | -0.279 (inactive) | 0.507 (inactive)
B2 | -0.304 (inactive) | 0.175 (inactive) | 0.222 (inactive)
B3 | 0.252 (inactive) | 0.157 (inactive) | -0.0579 (inactive)
B4 | -0.473 (inactive) | -0.882 (inactive) | -0.205 (inactive)
B5 | -0.133 (inactive) | -0.615 (inactive) | -0.727 (inactive)
B6 | 4.55 (active) | 6.1 (active) | 4.13 (active)
B7 | -0.54 (inactive) | -0.258 (inactive) | -1.53 (inactive)
B8 | -1.63 (inactive) | -1.94 (inactive) | -0.568 (inactive)
B9 | 4.54 (active) | 5.86 (active) | 4.56 (active)
B10 | 4.32 (active) | 4.3 (active) | 3.06
B11 | 7.22 (active) | 7.99 (active) | 7.1 (active)
B12 | 0.83 (inactive) | 0.675 (inactive) | 0.11 (inactive)
B13 | 0.926 (inactive) | 2.59 | 0.891 (inactive)
B14 | 1.74 | 0.605 (inactive) | -0.259 (inactive)
B15 | -0.495 (inactive) | 0.902 (inactive) | -0.181 (inactive)
B16 | 2.76 | 6.35 (active) | 7.62 (active)
B17 | 9.46 (active) | 9.43 (active) | 8.99 (active)
B18 | 3.44 | 4.83 (active) | 6.25 (active)
B19 | -0.327 (inactive) | -0.0656 (inactive) | 2.23
B20 | 0.958 (inactive) | 0.514 (inactive) | 2.26
B21 | 0.204 (inactive) | -0.014 (inactive) | 0.753 (inactive)
B22 | 0.411 (inactive) | -0.918 (inactive) | -0.927 (inactive)

Sequence | furin cleavage Z-score (7.5 min) | furin cleavage Z-score (15 min) | furin cleavage Z-score (30 min)
B23 | -0.915 (inactive) | -2 (inactive) | -1.07 (inactive)
B24 | -0.788 (inactive) | -1.31 (inactive) | -0.643 (inactive)
B25 | 6.91 (active) | 7.69 (active) | 6.7 (active)
B26 | 0.58 (inactive) | 0.683 (inactive) | -0.853 (inactive)
B27 | -0.759 (inactive) | -1.01 (inactive) | -0.741 (inactive)
B28 | -0.162 (inactive) | -1.02 (inactive) | -0.581 (inactive)
B29 | 4.36 (active) | 6.03 (active) | 6.77 (active)
B30 | 6.73 (active) | 7.44 (active) | 8.54 (active)
B31 | 8.08 (active) | 7.91 (active) | 8.14 (active)
B32 | -1.41 (inactive) | -0.885 (inactive) | 0.391 (inactive)
B33 | 13.9 (active) | 14.4 (active) | 10.5 (active)
B34 | 0.0703 (inactive) | 0.929 (inactive) | -0.421 (inactive)
B35 | 12.3 (active) | 12.4 (active) | 9.69 (active)
B36 | 11.5 (active) | 11.1 (active) | 8.69 (active)
B37 | -0.0204 (inactive) | -1.47 (inactive) | -0.304 (inactive)
B38 | -0.00549 (inactive) | -1.03 (inactive) | -0.153 (inactive)
B39 | -0.658 (inactive) | 0.464 (inactive) | -0.984 (inactive)
B40 | -0.438 (inactive) | 1.1 | -0.0879 (inactive)
B41 | 10.9 (active) | 10.1 (active) | 9.12 (active)
B42 | 11.4 (active) | 10.7 (active) | 8.22 (active)
B43 | -0.873 (inactive) | -0.658 (inactive) | -0.0577 (inactive)
B44 | 0.841 (inactive) | -0.114 (inactive) | -0.813 (inactive)
